# Results filed as inconclusive are left out. Values without a mark were called inactive. Active and inactive are the calls of the source. The call rests on the fitted dose curve; in most records, active means well fitted curve in the direction sought with a large enough effect; inconclusive means small, poorly fitted or top-dose-only effect, or another doubt; inactive means no such curve, though single readings can be large; an effect the other way counts as inactive or inconclusive.
# Target: Rap guanine nucleotide exchange factor 3 (Homo sapiens) (UniProt O95398)
# Assay: Confirmatory qHTS for agonist of cAMP-regulated guanine nucleotide exchange factor 3 (EPAC1) (AID 1645881); further: nearly all actives have a fitted effect of over 75% in size;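 on activation: EPAC1 catalysed release of BODIPY-GDP from Rap1B seen as fluorescence loss; 100% = effect of cAMP agonist control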
# Details: EPAC1 Rap1B BODIPY-GDP exchange fluorescence; series mostly up to 154 µM; activation: at the top concentration
# Potency means the concentration at half of the fitted maximal effect.
# Chain of Rap guanine nucleotide exchange factor 3 (Homo sapiens) (O95398 whole entry, looked up): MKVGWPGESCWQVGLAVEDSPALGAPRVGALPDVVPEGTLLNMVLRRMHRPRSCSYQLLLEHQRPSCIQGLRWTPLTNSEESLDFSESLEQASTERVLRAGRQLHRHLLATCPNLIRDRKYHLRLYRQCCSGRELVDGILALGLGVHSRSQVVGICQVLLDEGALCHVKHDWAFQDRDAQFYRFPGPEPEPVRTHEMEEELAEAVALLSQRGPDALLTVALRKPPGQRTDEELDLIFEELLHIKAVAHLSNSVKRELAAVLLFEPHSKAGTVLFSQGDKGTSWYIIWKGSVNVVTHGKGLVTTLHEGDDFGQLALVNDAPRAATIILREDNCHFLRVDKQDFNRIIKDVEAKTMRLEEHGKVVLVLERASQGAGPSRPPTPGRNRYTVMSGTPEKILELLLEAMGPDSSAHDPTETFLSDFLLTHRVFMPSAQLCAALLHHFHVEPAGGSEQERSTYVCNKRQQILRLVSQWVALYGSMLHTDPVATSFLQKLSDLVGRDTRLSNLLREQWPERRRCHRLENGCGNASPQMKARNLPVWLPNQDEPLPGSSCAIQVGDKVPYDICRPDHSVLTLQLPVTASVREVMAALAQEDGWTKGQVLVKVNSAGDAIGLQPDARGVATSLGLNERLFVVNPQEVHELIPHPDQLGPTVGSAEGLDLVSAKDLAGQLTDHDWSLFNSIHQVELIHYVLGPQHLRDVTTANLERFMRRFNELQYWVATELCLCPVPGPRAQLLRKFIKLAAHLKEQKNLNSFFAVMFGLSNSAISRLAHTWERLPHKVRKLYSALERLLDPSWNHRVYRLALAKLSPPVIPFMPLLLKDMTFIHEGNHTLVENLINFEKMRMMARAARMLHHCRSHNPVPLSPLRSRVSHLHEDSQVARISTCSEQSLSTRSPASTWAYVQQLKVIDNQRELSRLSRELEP
Structure (SMILES),activation,Potency
OC(c1ccc2ccccc2n1)c1c(Cl)cccc1Cl (configuration not stated),28.5%,–
CCc1ccc(CNC(=O)Cn2nc(C)n3c(cc4cc(C)ccc43)c2=O)cc1,4.24%,–
Cc1cc(C)cc(NC(=O)c2sc3nc(-c4cc5ccccc5oc4=O)[nH]c(=O)c3c2C)c1,3.57%,–
COc1ccc(C(NC(=O)c2cc(OC)ccc2OC)c2ccccc2)cc1 (configuration not stated),18.8%,–
N#CC(C#N)=C1C=C2C=C(N3CCOCC3)CCC2CC1 (configuration not stated),–,44.7 µM (active)
COc1ccc(Br)cc1CN(C)CC(=O)Nc1c(Cl)cccc1Cl,18.8%,–
Cc1cc2ccccn2c1C(=O)c1ccc(Cl)c([N+](=O)[O-])c1,16%,–
CC(=O)c1cccc(NC(=O)Cn2cc(C(=O)c3cccc(Cl)c3)c(=O)c3ccc(C)nc32)c1,-10.1%,–
CCOc1cc(CNc2ccc(O)cc2)ccc1OCc1ccc(Cl)cc1,16.8%,–
Cc1cccc(Cn2c(-c3cccs3)nc3ccccc32)c1,23.3%,–
CCOc1cc(-c2ccc(OC(=O)c3ccc(OC)cc3)c(OC)c2)cc(=O)c2c(C)oc(C)c12,-5.09%,–
COc1cc(SC)ccc1C(=O)NC1CCCc2ccccc21 (configuration not stated),25.2%,–
Cc1ccccc1SCC(=O)Nc1cc(C(F)(F)F)ccc1N1CCOCC1,17.6%,–
Cc1ccc(S(=O)c2ccc([N+](=O)[O-])c3nonc23)cc1 (configuration not stated),26.8%,–
CCN(C(=O)c1sc2cc(OC)ccc2c1Cl)c1ccccc1,16.3%,–
COC(=O)C1=C(C)N(c2ccc(OC)cc2)C(C)=C(C(=O)OC)C1c1ccccc1,19%,–
COc1ccc(-c2nc3ccccc3n2Cc2ccccc2)cc1,19.4%,–
CCOc1ccccc1NC(=O)c1ccccc1-c1ccccc1,21.5%,–
Cc1ccc(CNC(=O)CN(c2cc(C)cc(C)c2)S(=O)(=O)c2c(C)[nH]c(=O)[nH]c2=O)cc1,3.33%,–
O=C(NCc1ccccc1F)c1ccc(CN2CC(=O)N3CCCCC3C2=O)cc1 (configuration not stated),10.6%,–
CCOc1ccc(-n2cnc3scc(-c4ccc(OC)c(OC)c4)c3c2=O)cc1,26.4%,–
Cc1ccc(-c2noc(-c3nnn(CC(=O)Nc4cc(Cl)ccc4C)c3N)n2)cc1,1.04%,–

# Target: Rap guanine nucleotide exchange factor 4 (Homo sapiens) (UniProt Q8WZA2)
# Assay: Confirmatory qHTS for antagonist of cAMP-regulated guanine nucleotide exchange factor 4 (EPAC2) (AID 1645885); further: nearly all actives have a fitted effect of over 25% in size; on activity change, negative = inhibition: on the % scale 0 is the no-effect control and ±100 the full control effect
# Details: EPAC2 Rap1B-BODIPY-GDP exchange fluorescence, biochemical; series mostly up to 12.7 µM; activity change, negative = inhibition: at the top concentration
# Chain of Rap guanine nucleotide exchange factor 4 (Homo sapiens) (Q8WZA2 whole entry, looked up): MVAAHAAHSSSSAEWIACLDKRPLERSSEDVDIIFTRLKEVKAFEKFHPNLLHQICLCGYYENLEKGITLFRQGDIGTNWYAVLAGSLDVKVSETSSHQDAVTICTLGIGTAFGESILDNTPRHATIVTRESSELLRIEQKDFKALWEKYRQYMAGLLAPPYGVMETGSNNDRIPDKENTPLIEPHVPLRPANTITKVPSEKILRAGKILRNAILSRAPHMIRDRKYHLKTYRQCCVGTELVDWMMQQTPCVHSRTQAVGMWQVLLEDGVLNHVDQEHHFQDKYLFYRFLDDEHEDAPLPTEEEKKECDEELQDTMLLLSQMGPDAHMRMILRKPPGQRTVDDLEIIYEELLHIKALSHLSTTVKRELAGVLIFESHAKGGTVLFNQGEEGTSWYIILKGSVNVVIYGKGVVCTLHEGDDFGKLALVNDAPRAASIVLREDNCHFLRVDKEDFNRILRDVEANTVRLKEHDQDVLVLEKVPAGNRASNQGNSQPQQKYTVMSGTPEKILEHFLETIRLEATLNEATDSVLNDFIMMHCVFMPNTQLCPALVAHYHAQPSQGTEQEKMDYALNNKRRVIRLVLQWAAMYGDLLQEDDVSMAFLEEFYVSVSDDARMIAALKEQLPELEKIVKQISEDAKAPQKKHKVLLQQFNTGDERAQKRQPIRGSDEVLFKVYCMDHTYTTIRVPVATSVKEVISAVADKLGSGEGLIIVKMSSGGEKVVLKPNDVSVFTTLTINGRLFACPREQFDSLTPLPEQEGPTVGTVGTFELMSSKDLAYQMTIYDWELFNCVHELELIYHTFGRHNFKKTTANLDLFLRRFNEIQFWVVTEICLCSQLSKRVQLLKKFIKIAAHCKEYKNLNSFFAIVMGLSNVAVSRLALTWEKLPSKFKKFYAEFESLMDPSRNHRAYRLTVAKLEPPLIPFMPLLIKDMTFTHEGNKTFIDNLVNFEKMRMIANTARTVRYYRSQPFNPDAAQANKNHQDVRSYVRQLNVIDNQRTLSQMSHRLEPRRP
Structure (SMILES),"activity change, negative = inhibition",outcome,Potency
COc1cc2c(cc1NC(=O)C(C)Oc1ccc(Cl)cc1Cl)oc1ccccc12 (configuration not stated),-10.8%,–,–
CCn1c2ccccc2c2cc(NC(=O)c3ccc(=O)oc3)ccc21,–,inactive [at 12.7 µM],–
CCCCCCn1c(=O)[nH]c2nc3cc(N)c(C)cc3nc2c1=O,73.1% [at 114 µM],–,–
OCCCCC#Cc1c(-c2ccsc2)sc2ccccc12,-8.6% [at 114 µM],–,–
COC(=O)c1c(SC)nc2ccccc2c1OCc1ccc(Cl)cc1,1.29%,–,–
COCc1ccccc1C1=CC(=O)C[C@H](c2ccc(F)cc2)C1,29.7% [at 114 µM],–,–
CC(NC(=O)c1ccc(Br)s1)c1ccncc1 (configuration not stated),1.88% [at 114 µM],–,–
COc1cccc(-c2nc(N3CCN(c4ccccc4)CC3)c3ccccc3n2)c1O,10.9% [at 114 µM],–,–
Cc1cc(Br)cc(C=Nc2ccc(N3CCOCC3)cc2)c1O,-2.35% [at 114 µM],–,–
O=C1/C(=C\c2cccnc2)Sc2ccccc21,1.04% [at 114 µM],–,–
O=S(=O)(Nc1ccccc1N1CCCCC1)c1ccccc1,-12.8% [at 114 µM],–,–
Cc1cccc(CNC(=O)c2ccc(-c3nc(CS(=O)(=O)c4ccccc4)c(C)o3)cc2)c1,19.5%,–,–
Cc1ccc(CNc2cc(C)nc3nc(-c4ccc(C)cc4)nn23)cc1,-12.5%,–,–
CCOc1ccc(NC(=O)CSc2nc(-c3cccc(Cl)c3)nc3c2Cc2c(CO)cnc(C)c2O3)cc1,9.88%,–,–
COc1cc(NC(=O)CCNC(=O)Cn2ccc3ccccc3c2=O)cc(OC)c1OC,-5.86%,–,–
COc1ccc(-n2c(O)c(/C=N/NS(=O)(=O)c3cc(C)ccc3C)c3ccccc3c2=O)cc1OC,–,–,33.8 µM (active)
CCOc1ccccc1N1CCN(C(=O)c2cc3c(s2)CCC3)CC1,30.1% [at 114 µM],–,–
COc1cc2c(cc1OC)C(c1cccc(Cl)c1)CC(=O)N2 (configuration not stated),4.74%,–,–
OC(c1ccc2ccccc2n1)c1c(Cl)cccc1Cl (configuration not stated),–,inactive; activator; fitted 1.9012 uM,–
CCc1ccc(CNC(=O)Cn2nc(C)n3c(cc4cc(C)ccc43)c2=O)cc1,–,inactive [at 12.7 µM],–

Structure (SMILES),"activity change, negative = inhibition",outcome,Potency
Cc1cc(C)cc(NC(=O)c2sc3nc(-c4cc5ccccc5oc4=O)[nH]c(=O)c3c2C)c1,4.91%,–,–
COc1ccc(C(NC(=O)c2cc(OC)ccc2OC)c2ccccc2)cc1 (configuration not stated),51.8% [at 114 µM],–,–
N#CC(C#N)=C1C=C2C=C(N3CCOCC3)CCC2CC1 (configuration not stated),–,–,37.9 µM (active)
COc1ccc(Br)cc1CN(C)CC(=O)Nc1c(Cl)cccc1Cl,–,–,13.5 µM (active)
Cc1cc2ccccn2c1C(=O)c1ccc(Cl)c([N+](=O)[O-])c1,10.4% [at 114 µM],–,–
CC(=O)c1cccc(NC(=O)Cn2cc(C(=O)c3cccc(Cl)c3)c(=O)c3ccc(C)nc32)c1,–,inactive [at 12.7 µM],–
CCOc1cc(CNc2ccc(O)cc2)ccc1OCc1ccc(Cl)cc1,-0.911%,–,–
Cc1cccc(Cn2c(-c3cccs3)nc3ccccc32)c1,11.5%,–,–
CCOc1cc(-c2ccc(OC(=O)c3ccc(OC)cc3)c(OC)c2)cc(=O)c2c(C)oc(C)c12,2.07%,–,–
COc1cc(SC)ccc1C(=O)NC1CCCc2ccccc21 (configuration not stated),–,–,30.1 µM (active)
Cc1ccccc1SCC(=O)Nc1cc(C(F)(F)F)ccc1N1CCOCC1,–,–,2.39 µM (active)
Cc1ccc(S(=O)c2ccc([N+](=O)[O-])c3nonc23)cc1 (configuration not stated),36.9% [at 114 µM],–,–
CCN(C(=O)c1sc2cc(OC)ccc2c1Cl)c1ccccc1,51.5%,–,–
COC(=O)C1=C(C)N(c2ccc(OC)cc2)C(C)=C(C(=O)OC)C1c1ccccc1,-16.7% [at 114 µM],–,–
COc1ccc(-c2nc3ccccc3n2Cc2ccccc2)cc1,73.4%,–,–
CCOc1ccccc1NC(=O)c1ccccc1-c1ccccc1,4.64% [at 114 µM],–,–
Cc1ccc(CNC(=O)CN(c2cc(C)cc(C)c2)S(=O)(=O)c2c(C)[nH]c(=O)[nH]c2=O)cc1,3.88%,–,–
O=C(NCc1ccccc1F)c1ccc(CN2CC(=O)N3CCCCC3C2=O)cc1 (configuration not stated),-4.65%,–,–
CCOc1ccc(-n2cnc3scc(-c4ccc(OC)c(OC)c4)c3c2=O)cc1,42.7% [at 114 µM],–,–
Cc1ccc(-c2noc(-c3nnn(CC(=O)Nc4cc(Cl)ccc4C)c3N)n2)cc1,–,inactive [at 12.7 µM],–
